According to the supplement of paper PMC10849652:
About 7,900 targets were measured; listed, in parts, are those with a hit and a random draw of the rest. About 0.6% of all pairs of compound and target were hits.

These targets were tested with CC1=C(SC2=C1C(=N[C@H](C3=NN=C(N32)C)CC(=O)N)C4=CC=C(C=C4)Cl)C (assay: log2 fold change, soluble protein after heating vs DMSO (PISA); higher = thermal stabilisation; K562 cells, 10 uM, 30 min; active = over 0.2 and 3.5 SD of the protein, either way, in both replicates (recomputed)).
In short: (§1)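 Values are thermal stability changes relative to control samples and are taken from duplicates. They are stated as log2 fold changes. Before quantification by TMTpro 16plex LC-MS/MS with equalised channel sums, K562 cells at 2×10^6 cells/mL were treated with 10 μM compound for 30 min, heated in aliquots for 3 min across 48°C-58°C, pooled, extracted in PBS with 0.5% NP-40 at 4°C, and centrifuged at 21,000xg for 90 min to give the soluble supernatant.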

Chain of UniProt P02008 (P02008 whole entry, looked up): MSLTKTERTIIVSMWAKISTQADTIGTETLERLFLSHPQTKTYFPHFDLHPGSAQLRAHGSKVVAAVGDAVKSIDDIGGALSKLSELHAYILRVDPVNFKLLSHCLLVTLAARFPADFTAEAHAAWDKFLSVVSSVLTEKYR
Chain of UniProt Q86VS8 (Q86VS8 whole entry, looked up): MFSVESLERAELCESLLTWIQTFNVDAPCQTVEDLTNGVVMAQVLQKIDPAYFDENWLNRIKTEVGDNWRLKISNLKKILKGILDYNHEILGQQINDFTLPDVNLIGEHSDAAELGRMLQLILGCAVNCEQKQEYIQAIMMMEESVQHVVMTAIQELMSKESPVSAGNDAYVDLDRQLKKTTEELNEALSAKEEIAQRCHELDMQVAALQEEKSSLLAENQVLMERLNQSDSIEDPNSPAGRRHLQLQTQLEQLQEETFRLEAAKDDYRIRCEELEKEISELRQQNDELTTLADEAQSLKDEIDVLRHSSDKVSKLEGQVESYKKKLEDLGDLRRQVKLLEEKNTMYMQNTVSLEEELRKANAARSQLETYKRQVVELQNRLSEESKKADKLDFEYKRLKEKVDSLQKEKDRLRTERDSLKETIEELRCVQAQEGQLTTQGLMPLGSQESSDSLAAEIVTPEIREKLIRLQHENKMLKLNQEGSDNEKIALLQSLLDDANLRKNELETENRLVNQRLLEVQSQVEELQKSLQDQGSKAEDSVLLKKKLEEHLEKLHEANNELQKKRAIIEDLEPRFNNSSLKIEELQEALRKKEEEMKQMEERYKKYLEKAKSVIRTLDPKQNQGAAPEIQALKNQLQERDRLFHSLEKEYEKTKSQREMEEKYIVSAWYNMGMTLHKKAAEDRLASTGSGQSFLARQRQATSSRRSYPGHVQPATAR
Chain of UniProt Q9H0R4 (Q9H0R4 whole entry, looked up): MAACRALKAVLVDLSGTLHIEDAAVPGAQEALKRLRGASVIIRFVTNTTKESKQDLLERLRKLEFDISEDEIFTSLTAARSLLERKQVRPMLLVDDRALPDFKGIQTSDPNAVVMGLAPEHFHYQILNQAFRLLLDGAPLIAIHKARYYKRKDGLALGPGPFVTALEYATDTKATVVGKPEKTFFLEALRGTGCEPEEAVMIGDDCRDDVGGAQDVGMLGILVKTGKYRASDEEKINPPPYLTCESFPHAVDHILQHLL
Chain of UniProt O43824 (O43824 whole entry, looked up): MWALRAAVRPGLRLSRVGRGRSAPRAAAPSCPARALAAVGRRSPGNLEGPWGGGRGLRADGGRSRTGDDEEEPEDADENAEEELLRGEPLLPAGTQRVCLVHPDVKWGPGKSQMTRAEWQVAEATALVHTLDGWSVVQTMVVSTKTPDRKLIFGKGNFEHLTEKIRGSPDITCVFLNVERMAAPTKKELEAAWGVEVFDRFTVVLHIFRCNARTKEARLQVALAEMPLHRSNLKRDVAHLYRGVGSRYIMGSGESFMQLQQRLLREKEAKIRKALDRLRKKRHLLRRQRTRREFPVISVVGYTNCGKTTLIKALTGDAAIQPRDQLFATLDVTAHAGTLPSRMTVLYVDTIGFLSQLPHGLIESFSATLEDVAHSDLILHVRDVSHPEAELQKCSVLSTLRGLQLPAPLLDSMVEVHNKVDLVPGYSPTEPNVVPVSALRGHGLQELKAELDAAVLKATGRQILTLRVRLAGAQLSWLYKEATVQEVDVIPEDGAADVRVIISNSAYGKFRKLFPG
Chain of UniProt Q9NZC3 (Q9NZC3 whole entry, looked up): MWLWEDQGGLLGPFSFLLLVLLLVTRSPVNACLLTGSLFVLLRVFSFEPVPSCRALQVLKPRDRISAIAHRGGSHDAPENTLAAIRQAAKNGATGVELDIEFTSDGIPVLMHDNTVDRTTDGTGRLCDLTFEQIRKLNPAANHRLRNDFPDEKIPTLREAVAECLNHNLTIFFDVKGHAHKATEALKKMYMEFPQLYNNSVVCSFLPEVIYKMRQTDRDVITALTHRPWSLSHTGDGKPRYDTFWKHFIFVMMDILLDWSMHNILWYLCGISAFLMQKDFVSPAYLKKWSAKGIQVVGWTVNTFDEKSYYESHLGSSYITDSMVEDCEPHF
Chain of UniProt Q92769 (Q92769 whole entry, looked up): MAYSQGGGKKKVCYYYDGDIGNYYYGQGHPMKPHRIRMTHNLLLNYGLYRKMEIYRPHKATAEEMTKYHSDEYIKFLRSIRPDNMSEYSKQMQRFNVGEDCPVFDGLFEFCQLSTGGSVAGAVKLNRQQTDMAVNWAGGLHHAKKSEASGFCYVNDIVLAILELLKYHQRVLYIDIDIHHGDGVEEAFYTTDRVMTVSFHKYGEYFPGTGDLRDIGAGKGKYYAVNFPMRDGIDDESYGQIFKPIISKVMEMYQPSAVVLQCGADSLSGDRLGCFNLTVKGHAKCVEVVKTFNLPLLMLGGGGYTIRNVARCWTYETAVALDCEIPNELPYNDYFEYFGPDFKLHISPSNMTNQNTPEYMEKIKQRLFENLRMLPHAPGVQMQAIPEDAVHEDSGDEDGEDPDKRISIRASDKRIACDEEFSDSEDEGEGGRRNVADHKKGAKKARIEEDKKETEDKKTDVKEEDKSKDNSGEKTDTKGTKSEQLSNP
Chain of UniProt Q86UL3 (Q86UL3 whole entry, looked up): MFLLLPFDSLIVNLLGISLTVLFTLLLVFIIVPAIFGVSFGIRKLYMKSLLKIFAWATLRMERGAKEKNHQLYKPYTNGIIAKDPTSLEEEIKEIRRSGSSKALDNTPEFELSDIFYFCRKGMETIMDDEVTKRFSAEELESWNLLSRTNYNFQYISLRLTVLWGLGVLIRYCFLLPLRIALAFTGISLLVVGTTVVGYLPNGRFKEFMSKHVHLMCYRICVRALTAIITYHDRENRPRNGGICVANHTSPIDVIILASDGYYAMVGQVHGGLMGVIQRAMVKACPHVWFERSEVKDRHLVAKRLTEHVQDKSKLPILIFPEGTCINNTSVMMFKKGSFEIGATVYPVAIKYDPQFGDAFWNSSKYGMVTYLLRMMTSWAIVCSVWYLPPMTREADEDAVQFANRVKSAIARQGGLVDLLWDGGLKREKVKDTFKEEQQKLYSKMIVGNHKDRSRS
Chain of UniProt Q9NRD1 (Q9NRD1 whole entry, looked up): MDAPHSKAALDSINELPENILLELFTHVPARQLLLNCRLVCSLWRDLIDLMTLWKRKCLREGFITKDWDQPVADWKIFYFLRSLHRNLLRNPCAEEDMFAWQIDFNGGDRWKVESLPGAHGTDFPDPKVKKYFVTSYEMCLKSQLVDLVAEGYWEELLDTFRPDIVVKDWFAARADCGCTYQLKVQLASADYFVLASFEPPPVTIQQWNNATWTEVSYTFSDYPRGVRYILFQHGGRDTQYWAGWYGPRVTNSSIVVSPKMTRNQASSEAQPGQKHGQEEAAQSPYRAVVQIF
Chain of UniProt P37268 (P37268 whole entry, looked up): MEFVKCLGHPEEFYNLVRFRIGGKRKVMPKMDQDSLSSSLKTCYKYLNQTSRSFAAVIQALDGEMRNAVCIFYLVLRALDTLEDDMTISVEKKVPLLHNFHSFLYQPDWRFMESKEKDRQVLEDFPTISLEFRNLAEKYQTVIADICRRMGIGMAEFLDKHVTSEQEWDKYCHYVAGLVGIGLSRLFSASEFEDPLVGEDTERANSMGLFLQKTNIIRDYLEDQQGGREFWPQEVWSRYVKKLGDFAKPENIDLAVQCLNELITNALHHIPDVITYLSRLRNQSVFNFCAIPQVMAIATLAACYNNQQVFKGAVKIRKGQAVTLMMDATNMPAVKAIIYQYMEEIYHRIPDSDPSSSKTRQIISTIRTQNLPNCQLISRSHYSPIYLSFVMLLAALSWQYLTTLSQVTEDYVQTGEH
Chain of UniProt Q9NVI1 (Q9NVI1 whole entry, looked up): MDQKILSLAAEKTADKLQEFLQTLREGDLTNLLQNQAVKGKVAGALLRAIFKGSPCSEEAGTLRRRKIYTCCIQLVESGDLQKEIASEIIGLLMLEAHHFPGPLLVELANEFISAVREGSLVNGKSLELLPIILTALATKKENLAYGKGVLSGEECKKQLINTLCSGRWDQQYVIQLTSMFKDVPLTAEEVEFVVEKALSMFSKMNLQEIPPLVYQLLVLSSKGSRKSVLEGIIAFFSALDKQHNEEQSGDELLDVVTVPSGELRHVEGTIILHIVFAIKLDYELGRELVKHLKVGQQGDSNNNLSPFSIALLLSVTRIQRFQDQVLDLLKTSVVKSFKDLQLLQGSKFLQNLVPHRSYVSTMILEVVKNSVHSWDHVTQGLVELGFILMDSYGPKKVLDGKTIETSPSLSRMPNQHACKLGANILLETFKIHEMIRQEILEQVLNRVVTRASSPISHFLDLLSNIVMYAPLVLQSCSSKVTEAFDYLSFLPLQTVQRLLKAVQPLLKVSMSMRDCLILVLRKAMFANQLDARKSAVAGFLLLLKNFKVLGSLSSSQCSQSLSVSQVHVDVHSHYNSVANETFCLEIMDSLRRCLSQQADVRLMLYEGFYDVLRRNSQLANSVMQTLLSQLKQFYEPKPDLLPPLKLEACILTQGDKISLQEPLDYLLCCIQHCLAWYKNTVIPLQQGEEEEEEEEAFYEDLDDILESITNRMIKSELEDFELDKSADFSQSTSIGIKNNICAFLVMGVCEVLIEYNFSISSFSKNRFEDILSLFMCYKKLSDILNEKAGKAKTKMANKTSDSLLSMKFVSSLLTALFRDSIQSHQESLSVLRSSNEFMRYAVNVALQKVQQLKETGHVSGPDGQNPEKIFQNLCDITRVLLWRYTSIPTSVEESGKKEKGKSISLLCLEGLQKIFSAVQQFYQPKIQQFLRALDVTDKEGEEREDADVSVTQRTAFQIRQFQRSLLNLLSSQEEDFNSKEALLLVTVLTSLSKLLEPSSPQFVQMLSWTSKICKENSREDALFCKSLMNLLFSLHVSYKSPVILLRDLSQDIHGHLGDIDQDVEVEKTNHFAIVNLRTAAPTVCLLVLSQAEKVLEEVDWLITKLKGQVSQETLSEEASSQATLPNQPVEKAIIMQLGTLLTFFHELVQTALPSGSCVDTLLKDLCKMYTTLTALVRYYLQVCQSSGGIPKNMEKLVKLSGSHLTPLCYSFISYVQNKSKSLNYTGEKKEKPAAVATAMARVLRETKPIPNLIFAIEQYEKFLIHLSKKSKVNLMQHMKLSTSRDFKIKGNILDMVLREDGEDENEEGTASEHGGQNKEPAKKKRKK

| Target | log2 fold change |
| --- | --- |
| HMOX2 (UniProt P30519) | 0.035 (inactive) |
| HNRNPH2 (UniProt P55795) | -0.037 (inactive) |
| GDE1 (UniProt Q9NZC3) | 0.037 (inactive) |
| HDAC2 (UniProt Q92769) | 0.042 (inactive) |
| GTF2E2 (UniProt P29084) | 0.043 (inactive) |
| GPAT4 (UniProt Q86UL3) | 0.046 (inactive) |
| FDFT1 (UniProt P37268) | 0.319 (active) |
| HSPA8 (UniProt E9PN89) | 0.094 (inactive) |
| IFI30 (UniProt P13284) | 0.01 (inactive) |
| FBXO6 (UniProt Q9NRD1) | 0.087 (inactive) |
| HMGB3 (UniProt O15347) | 0.022 (inactive) |
| HRAS (UniProt P01112) | 0.116 (inactive) |
| HOOK3 (UniProt Q86VS8) | -0.003 (inactive) |
| GTPBP6 (UniProt O43824) | 0.007 (inactive) |
| HDHD2 (UniProt Q9H0R4) | 0.006 (inactive) |
| FANCI (UniProt Q9NVI1) | 0.028 (inactive) |
| HBZ (UniProt P02008) | 0.191 (inactive) |

Each target was assayed with CC1=C2C(=CC=C1)N=C(N(C2=O)C3=CC=CC=C3C)CN4C=NC5=C(N=CN=C54)N in the same assay as above.
In short: as §1

| Target | log2 fold change |
| --- | --- |
| GTF2A2 (UniProt P52657) | 0.092 (inactive) |
| FANCD2 isoform 1 (UniProt Q9BXW9) | 0.159 (inactive) |
| GTF2A1 (UniProt P52655) | -0.01 (inactive) |
| FMC1 (UniProt Q96HJ9) | 0.044 (inactive) |
| FAT2 (UniProt Q9NYQ8) | 0.163 (inactive) |
| GLIPR2 (UniProt Q9H4G4) | -0.009 (inactive) |
| FUCA1 (UniProt P04066) | 0.03 (inactive) |
| FAT1 (UniProt Q14517) | 0.126 (inactive) |
| HDAC10 (UniProt Q969S8) | 0.07 (inactive) |
| HAUS4 (UniProt Q9H6D7) | 0.077 (inactive) |
| H1FX (UniProt Q92522) | -0.21 (inactive) |
| HK2 (UniProt P52789) | 0.007 (inactive) |
| GAGE12F (UniProt P0CL80) | 0.109 (inactive) |
| GYG1 (UniProt P46976) | -0.046 (inactive) |
| HMOX2 (UniProt P30519) | 0.169 (inactive) |
| HNRNPH2 (UniProt P55795) | 0.097 (inactive) |

| Target | log2 fold change |
| --- | --- |
| GDE1 (UniProt Q9NZC3) | 0.025 (inactive) |
| HDAC2 (UniProt Q92769) | 0.08 (inactive) |
| GTF2E2 (UniProt P29084) | 0.126 (inactive) |
| GPAT4 (UniProt Q86UL3) | 0.013 (inactive) |
| FDFT1 (UniProt P37268) | 0.089 (inactive) |
| HSPA8 (UniProt E9PN89) | 0.123 (inactive) |
| IFI30 (UniProt P13284) | -0.06 (inactive) |
| FBXO6 (UniProt Q9NRD1) | 0.041 (inactive) |
| HMGB3 (UniProt O15347) | -0.03 (inactive) |
| HRAS (UniProt P01112) | -0.03 (inactive) |
| HOOK3 (UniProt Q86VS8) | 0.018 (inactive) |
| GTPBP6 (UniProt O43824) | 0.012 (inactive) |
| HDHD2 (UniProt Q9H0R4) | -0.003 (inactive) |
| FANCI (UniProt Q9NVI1) | 0.109 (inactive) |
| HBZ (UniProt P02008) | 0.091 (inactive) |
